Experimental findings from ChEMBL document CHEMBL4513216, “Probing the Open Global Health Chemical Diversity Library for Multistage-Active Starting Points for Next-Generation Antimalarials” (ACS Infect Dis, 2020) are described below.

About 2,700 (4%) of roughly 68,000 compounds showed an effect of 50% or more. Many of the other results were omitted from the sample, so strong results are more common in it than they were.

The subject of this experiment is Plasmodium berghei. The experiment in a line: Screen against P. berghei liver stage (PbLuc), transformed with Luciferase, at 2uM. In kind it is functional, HepG2. The conditions noted are these: tested at 2 uM.
Turning to `Cc1ccc(C(C)N(C)Cc2nc3c(cnn3C)c(=O)[nH]2)cc1` (centres undefined), the INHIBITION turned out to be 28.65%.

On to `CCCc1nnsc1C(=O)N1CCCC1(C)C(=O)N1CCOCC1` (centres undefined), for which the INHIBITION amounted to 5.76%.

Consider `COc1c(CNCCNC(=O)c2ccccc2F)c(C)nn1C`, for which the INHIBITION is 67.69%.

As to `Cc1ccccc1CNC(=O)Cn1nc(-c2ccc(F)cc2)oc1=O`, the INHIBITION is on record as -25.13%.

With `O[C@H]1CCN(CC2CCOC2)[C@H]1Cc1ccncc1` (some centres undefined), the INHIBITION is 3.56%.

`COc1ccc(F)cc1C(=O)N1CCCC(CNS(C)(=O)=O)C1` (centres undefined): the INHIBITION is -42.84%.

`O=C(C1CCC1)N1CCCn2nc(CNc3ncccn3)cc2C1`: the INHIBITION stood at 52.47%.

As to `CC(=O)Nc1ccc(-n2cncn2)c(F)c1`, the INHIBITION came out at 8.5%.

`Cc1nc(C)n(CC2CCCCN2CCC(=O)Nc2cc(C)on2)n1` (centres undefined): the INHIBITION is on record as -14.71%.

For the compound `Cc1cc(CN2CCCC(Cn3cncn3)C2)on1` (centres undefined), the INHIBITION stood at 59.54%.

As to `Cc1cc(C(=O)N(C)C)nc(C2(C)CCCN2c2ccccc2)n1` (centres undefined), the INHIBITION is 9.9%.

As to `O=C(CCc1cccc(F)c1F)N1CCCC(n2cncn2)C1` (centres undefined), the INHIBITION was determined as -19.35%.

In the case of `Cc1noc(C(C)C)c1C(=O)NCCCN1CCCCCC1=O`, the INHIBITION is recorded as 77.68%.

Regarding `CSCc1ccc(C(=O)NCCCNc2ccc(C(F)(F)F)cn2)cc1`, the INHIBITION is given as 6.77%.

In the case of `CCOC(=O)c1coc(N2CCN(Cc3ccc(C)cc3)C(=O)C2)n1`, the INHIBITION was determined as 33.9%.

Turning to `CC(C)COC[C@@H]1CC[C@H]2[C@H](CCN2C(=O)c2ccncc2F)O1`, the INHIBITION is reported as 31.08%.

With `c1ccc2sc(CN3CCOC(Cn4cncn4)C3)nc2c1` (centres undefined), the INHIBITION is 5.72%.

As to `Cc1nc(C)n(C2CCCN(C(=O)COc3ccccc3)C2)n1` (centres undefined), the INHIBITION came to -2.9%.

Regarding `Cc1nn(C)c(C)c1C1CCCN1Cc1nc2ccccc2n1C` (centres undefined), the INHIBITION is recorded as 53.11%.

As for `NC(=O)CN1CCCN(C(=O)Cc2ccc(Br)cc2)CC1`, the INHIBITION is 11.24%.

For the compound `COCCN1CCC(c2cncc(-c3cccc(Cl)c3)n2)CC1`, the INHIBITION came out at 32.39%.

`CC(=O)N1CCN(C(C)c2nnc(CC(C)C)o2)CC1` (centres undefined): the INHIBITION was 2.02%.

Regarding `Cc1ccc(N2CCCC(NCC(=O)NCC3CC3)C2)nn1` (centres undefined), the INHIBITION is 42.92%.

Consider `CN1C(=O)CCC12CCN(S(=O)(=O)c1ccccc1)CC2`, for which the INHIBITION came to 46.32%.

Consider `CNc1nc(CNC(=O)Nc2cccc(Cl)c2OC)cs1`, for which the INHIBITION is given as -4.43%.

As for `CC(C)c1nccn1C1CCCN(C(=O)c2ccc3nncn3c2)C1` (centres undefined), the INHIBITION was 72.31%.

For `Cc1ccc(-c2ncc(CNc3cnccc3CO)s2)cc1`, the INHIBITION is -13.13%.

For the compound `Nc1nccnc1CC1CCCN(Cc2ccnc3ccccc23)C1` (centres undefined), the INHIBITION is reported as 13.02%.

Turning to `Cc1cc(C(=O)NCC(C)C)c2c(C3CCCN3)noc2n1` (centres undefined), the INHIBITION turned out to be -14.61%.

Regarding `COc1cc(N2C[C@@H](C)[C@](O)(C3CC3)C2)ncn1`, the INHIBITION is on record as 18.38%.

As to `COc1c(C2CCCN2C(=O)c2ccc(C(N)=O)s2)c(C)nn1C` (centres undefined), the INHIBITION was -21.71%.

`Cc1noc(C)c1C(=O)N1Cc2ncn(C)c2C(COCC(C)C)C1` (centres undefined): the INHIBITION is given as 25.92%.

`O=C(Cc1cccs1)NCC1COCc2c(-c3ccoc3)nnn2C1` (centres undefined): the INHIBITION is on record as 24.34%.

Consider `O=C(COc1coc(CN2CCOCC2)cc1=O)Nc1ccccc1F`, for which the INHIBITION is listed as 64.35%.

With `Cn1nnc2cc(C(=O)NS(=O)(=O)c3ccc(F)cc3)ccc21`, the INHIBITION stood at 28.72%.

Consider `CN(C)c1ccnc(N2CCC(NCCOc3ccccc3)CC2)n1`, for which the INHIBITION is on record as -55.42%.

`Cc1cccc(C(=O)N2CCCC2c2c(C)n[nH]c2C)c1` (centres undefined): the INHIBITION was 41.84%.

Take `CCCN1CCCC2(CCN(S(=O)(=O)c3cc(C)nn3CC)C2)C1=O` (centres undefined): the INHIBITION was 57.75%.

For the compound `CC(C)(N)c1cn(C2CCN(C(=O)CCC3CCCCC3)CC2)nn1`, the INHIBITION amounted to 20.08%.

In the case of `OC1(CNc2ccccc2)CCNCC1`, the INHIBITION is reported as 51.61%.

Consider `Cc1nc(CCCC(=O)Nc2cccc(N3CCNC3=O)c2)cs1`, for which the INHIBITION was -33.58%.

With `COc1ccc(C(=O)N2CC[C@@H]3[C@H](CC2)N(C)CCS3(=O)=O)cc1`, the INHIBITION worked out at -17.39%.

On to `CNS(=O)(=O)c1ccc(C(=O)NCCNc2ncccn2)cc1`, for which the INHIBITION is listed as -75.02%.

With `Cc1noc(C(C)C)c1C(=O)NCCCN1CCC(C)CC1`, the INHIBITION is reported as -15.34%.

Take `COc1cccc(C2CCN(c3ccc4cc[nH]c4n3)C2)c1OC` (centres undefined): the INHIBITION was found to be 87.17%.

For `Cc1ncc(CN2CCOC(c3ccc(-c4ccccc4F)cn3)C2)s1` (centres undefined), the INHIBITION was 48.08%.

For the compound `O=C(Cc1ccc2c(c1)OCC2)Nc1nc[nH]n1`, the INHIBITION is on record as 8.14%.

Take `CCS(=O)(=O)c1ncc(CN(C)Cc2ccccn2)n1CCOC`: the INHIBITION is -40.94%.

For the compound `N#Cc1ccc(N2CCC3(CCC(=O)N3CCN3CCCC3)CC2)nc1`, the INHIBITION came out at 52.96%.

For `COCC(=O)N1CC(c2csc(NC(C)=O)n2)C1`, the INHIBITION amounted to 50.74%.

In the case of `O=C(O)c1ccnc(-c2ccnc(COc3ccccc3Cl)n2)c1`, the INHIBITION is reported as 17.2%.

Take `O=C(NCC1(Sc2ccccc2)CC1)c1c[nH]nn1`: the INHIBITION is recorded as 66.4%.

Take `Cc1oc(C(C)C)cc1C(=O)N1CCN(c2cnn(C)c(=O)c2)CC1`: the INHIBITION was found to be 86.36%.

For `CC1CCN(CC(=O)N(C)CCc2noc(C3CC3)n2)C1=O` (centres undefined), the INHIBITION is given as 27.73%.

Consider `O=C(NCC1(c2cccs2)CCCCC1)N1CCOC(CO)C1` (centres undefined), for which the INHIBITION is recorded as -46.5%.

Take `CO[C@H]1C(=O)N(C)C2(CCNCC2)[C@@H]1C(=O)Nc1ccccc1`: the INHIBITION was found to be 36.1%.

For `CCC(CNS(C)(=O)=O)Oc1ccccc1F` (centres undefined), the INHIBITION stood at 14.69%.

Take `CNC(=O)c1ccc(S(=O)(=O)NCCc2ccccn2)cc1`: the INHIBITION is 24.15%.

`CS(=O)(=O)c1ccc(OCCCN2CCc3cncnc3C2)cc1`: the INHIBITION amounted to 20.53%.

Take `NCc1cccc(-c2cccnc2C(=O)NCCCN2CCOCC2)c1`: the INHIBITION was 3.63%.

With `NC(=O)c1ccc(CN2CCCC(N3CCCCCC3)C2)cc1` (centres undefined), the INHIBITION is recorded as 9.8%.

Turning to `Cc1ccc(N2CCN(C3CCc4ccccc4C3)CC2)nn1` (centres undefined), the INHIBITION was 30.66%.

On to `CCn1ncc(C(=O)NCc2ccc(C)c(OC)c2)c1C(F)(F)F`, for which the INHIBITION is 55.52%.

In the case of `C[C@H]1CN(C(=O)c2cccc(F)c2Cl)CCN1S(C)(=O)=O`, the INHIBITION was determined as -33.29%.

Consider `COc1ccccc1CC(=O)N1CCCC1Cn1nc(C)cc1C` (centres undefined), for which the INHIBITION is recorded as -43.79%.

Regarding `COCc1ccccc1NC(=O)[C@@H]1CCCN1C(=O)c1ccco1`, the INHIBITION came out at 1.86%.

`Cc1ccc(OCC(=O)NS(=O)(=O)c2c(C)noc2C)cc1C`: the INHIBITION amounted to 57.33%.

In the case of `Cc1cc(C)nc(N2CCC(C(=O)Nc3n[nH]c(C(C)C)n3)CC2)n1`, the INHIBITION is listed as 19.84%.

`CC(C)CNC(=O)c1c(-n2cnnn2)sc2c1CCCC2`: the INHIBITION is 15.93%.

For the compound `O=C(c1cc2cc(I)ccc2[nH]1)N1CCC(Nc2cccnn2)CC1`, the INHIBITION was determined as 39.72%.

In the case of `CCN(C)C[C@@H]1CN(S(=O)(=O)c2ccc(C#N)cc2)C[C@@H]1CO`, the INHIBITION is 14.82%.

Turning to `O=C(CC1CC2(CCNCC2)c2ccccc21)NCC1CC1` (centres undefined), the INHIBITION was -1.81%.

For the compound `O=C(c1ccccn1)N1CCCC(c2ncncc2-c2ccncc2)C1` (centres undefined), the INHIBITION was 39.9%.

As for `Cc1c(C(=O)N(C)CC(F)(F)F)nnn1-c1ccccc1Cl`, the INHIBITION was -20.76%.
